Our source for the binding signal values is PMC7862700, “An all-to-all approach to the identification of sequence-specific readers for epigenetic DNA modifications on cytosine”.

Holding throughout (assay): DAPPL (digital affinity profiling via proximity ligation, sequencing); 10 mM Tris-HCl pH 7.5, 50 mM NaCl, 1 mM DTT, 4% glycerol, room temperature, 30 min; GST-TFs on glutathione beads, 16-mer random dsDNA library, 0.1% formaldehyde crosslink after washing; high values mean tight binding
One experiment has as its target T1, FLI1 (Homo sapiens, UniProt Q01543 1-452).
T1 sequence: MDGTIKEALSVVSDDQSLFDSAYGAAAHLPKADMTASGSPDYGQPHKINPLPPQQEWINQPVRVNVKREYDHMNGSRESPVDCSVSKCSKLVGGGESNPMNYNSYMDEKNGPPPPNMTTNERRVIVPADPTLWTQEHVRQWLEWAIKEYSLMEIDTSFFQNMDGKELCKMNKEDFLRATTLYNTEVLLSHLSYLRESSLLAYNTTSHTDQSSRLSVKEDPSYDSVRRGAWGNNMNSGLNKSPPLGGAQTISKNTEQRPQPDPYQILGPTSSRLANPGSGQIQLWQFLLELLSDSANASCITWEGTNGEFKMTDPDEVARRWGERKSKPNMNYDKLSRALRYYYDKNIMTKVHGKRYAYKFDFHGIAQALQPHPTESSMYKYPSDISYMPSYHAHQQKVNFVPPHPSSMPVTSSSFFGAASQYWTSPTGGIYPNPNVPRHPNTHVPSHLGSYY
As to conditions: protein: recombinant; tags: N-terminal GST; dsDNA, one strand shown. The gist of the method: (§1)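 Sequencing on an Illumina NextSeq500 followed washing, crosslinking with 0.1% formaldehyde, proximity ligation (BsaI/T4 ligase, 1 h, 37 °C) and PCR amplification of pools that had been incubated for 30 min at room temperature with 200 nmole of a random double-stranded 16-mer DNA library in Tris/NaCl/DTT/glycerol buffer. Each pool held DNA-barcoded human transcription factors, expressed in yeast as GST fusions and captured on glutathione beads, plus a tag-only sample. Binding signal is a hexamer's read frequency for a factor divided by its frequency in the tag-only sample.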

The next experiment addresses T2, ELK1 (Homo sapiens, UniProt P19419 1-428).
T2 sequence: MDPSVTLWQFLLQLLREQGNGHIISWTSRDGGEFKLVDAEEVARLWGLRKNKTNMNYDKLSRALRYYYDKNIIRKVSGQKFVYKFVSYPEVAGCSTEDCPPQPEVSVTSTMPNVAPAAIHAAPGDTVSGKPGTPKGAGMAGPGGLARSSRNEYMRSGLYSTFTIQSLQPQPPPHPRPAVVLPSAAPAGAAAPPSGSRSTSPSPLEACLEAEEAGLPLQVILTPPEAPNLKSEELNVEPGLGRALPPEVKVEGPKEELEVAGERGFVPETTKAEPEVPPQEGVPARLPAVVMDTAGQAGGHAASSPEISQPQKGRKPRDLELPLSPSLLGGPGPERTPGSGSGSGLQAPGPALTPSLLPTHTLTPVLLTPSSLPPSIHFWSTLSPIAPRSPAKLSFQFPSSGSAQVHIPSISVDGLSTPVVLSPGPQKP
To be noted: protein: recombinant; tags: N-terminal GST; dsDNA, one strand shown. The gist of the method:
as §1

The next experiment has as its target T3, GABPA (Homo sapiens, UniProt Q06546 1-454).
T3 sequence: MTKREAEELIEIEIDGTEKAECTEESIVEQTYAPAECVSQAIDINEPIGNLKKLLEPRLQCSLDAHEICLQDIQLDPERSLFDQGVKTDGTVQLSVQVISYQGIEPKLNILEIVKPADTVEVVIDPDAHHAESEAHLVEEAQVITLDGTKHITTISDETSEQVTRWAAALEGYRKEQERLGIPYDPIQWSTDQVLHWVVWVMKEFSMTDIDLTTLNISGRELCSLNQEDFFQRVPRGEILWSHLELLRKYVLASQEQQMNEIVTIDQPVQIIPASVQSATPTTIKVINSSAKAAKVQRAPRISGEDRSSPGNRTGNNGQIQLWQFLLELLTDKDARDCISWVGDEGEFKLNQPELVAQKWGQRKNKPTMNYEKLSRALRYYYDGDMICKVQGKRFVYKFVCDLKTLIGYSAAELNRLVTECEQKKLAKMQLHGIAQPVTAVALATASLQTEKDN
As to conditions: protein: recombinant; tags: N-terminal GST; dsDNA, one strand shown. The gist of the method:
as §1

The next experiment concerns the target T4, ERG (Homo sapiens, UniProt P11308 1-479).
T4 sequence: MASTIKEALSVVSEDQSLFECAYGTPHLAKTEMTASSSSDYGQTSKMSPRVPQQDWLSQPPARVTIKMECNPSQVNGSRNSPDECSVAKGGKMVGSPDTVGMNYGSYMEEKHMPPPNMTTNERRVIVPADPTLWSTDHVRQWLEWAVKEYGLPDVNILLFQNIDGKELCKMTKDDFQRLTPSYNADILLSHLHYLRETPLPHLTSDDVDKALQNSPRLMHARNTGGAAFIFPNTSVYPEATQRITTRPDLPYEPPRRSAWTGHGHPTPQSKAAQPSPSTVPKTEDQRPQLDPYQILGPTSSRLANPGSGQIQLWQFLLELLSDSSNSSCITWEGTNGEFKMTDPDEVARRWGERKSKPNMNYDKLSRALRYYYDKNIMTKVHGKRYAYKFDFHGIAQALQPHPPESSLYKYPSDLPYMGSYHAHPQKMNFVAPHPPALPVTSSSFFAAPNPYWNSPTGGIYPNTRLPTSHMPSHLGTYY
To be noted: protein: recombinant; tags: N-terminal GST; dsDNA, one strand shown. The gist of the method: as §1

Another experiment concerns the target T5, EHF (Homo sapiens, UniProt Q9NZC4 1-300).
T5 sequence: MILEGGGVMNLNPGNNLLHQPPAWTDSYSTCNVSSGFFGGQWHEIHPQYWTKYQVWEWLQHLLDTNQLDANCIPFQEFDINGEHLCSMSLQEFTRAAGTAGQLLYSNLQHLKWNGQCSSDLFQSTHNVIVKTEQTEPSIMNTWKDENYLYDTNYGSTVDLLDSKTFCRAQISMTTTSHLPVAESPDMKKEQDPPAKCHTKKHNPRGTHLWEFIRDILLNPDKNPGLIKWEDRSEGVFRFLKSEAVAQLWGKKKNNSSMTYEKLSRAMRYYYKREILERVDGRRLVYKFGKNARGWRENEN
To be noted: protein: recombinant; tags: N-terminal GST; dsDNA, one strand shown. The procedure, abridged:
as §1

Another experiment has as its target SPI1 (Homo sapiens, UniProt P17947 1-270). As to conditions: protein: recombinant; tags: N-terminal GST; dsDNA, one strand shown. The procedure, abridged: as §1
The next experiment has as its target SPIB (Homo sapiens, UniProt Q01892 1-262). To be noted: protein: recombinant; tags: N-terminal GST; dsDNA, one strand shown. The gist of the method:
as §1

Another experiment concerns the target T6, ELK3 (Homo sapiens, UniProt P41970 1-407).
T6 sequence: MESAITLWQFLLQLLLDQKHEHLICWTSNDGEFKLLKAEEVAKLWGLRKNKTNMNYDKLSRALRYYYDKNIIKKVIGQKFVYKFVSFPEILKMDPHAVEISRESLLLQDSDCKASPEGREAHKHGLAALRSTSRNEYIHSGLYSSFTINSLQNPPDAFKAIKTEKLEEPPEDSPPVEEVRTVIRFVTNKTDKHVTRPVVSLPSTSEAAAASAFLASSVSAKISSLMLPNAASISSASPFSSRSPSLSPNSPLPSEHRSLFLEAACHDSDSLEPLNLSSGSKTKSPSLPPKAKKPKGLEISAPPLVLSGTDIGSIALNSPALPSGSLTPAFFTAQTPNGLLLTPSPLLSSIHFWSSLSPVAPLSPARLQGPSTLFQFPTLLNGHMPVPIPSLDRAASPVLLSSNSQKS
As to conditions: protein: recombinant; tags: N-terminal GST; dsDNA, one strand shown. The procedure, abridged:
as §1

For the next experiment, the target named is ETV5 (Homo sapiens, UniProt P41161 1-510). To be noted: protein: recombinant; tags: N-terminal GST; dsDNA, one strand shown. The gist of the method: as §1
A further experiment concerns the target HSF1 (Homo sapiens, UniProt Q00613 1-529). To be noted: protein: recombinant; tags: N-terminal GST; chain copies: 3; dsDNA, one strand shown. The gist of the method:
as §1

In another experiment the target is T7, SPIC (Homo sapiens, UniProt Q8N5J4 1-248).
T7 sequence: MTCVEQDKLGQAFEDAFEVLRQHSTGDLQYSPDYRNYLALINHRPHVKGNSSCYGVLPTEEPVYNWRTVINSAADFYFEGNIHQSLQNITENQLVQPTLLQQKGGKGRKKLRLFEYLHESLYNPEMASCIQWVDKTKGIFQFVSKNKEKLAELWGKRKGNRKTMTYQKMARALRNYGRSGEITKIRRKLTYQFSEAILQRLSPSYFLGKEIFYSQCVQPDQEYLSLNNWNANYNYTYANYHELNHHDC
As to conditions: protein: recombinant; tags: N-terminal GST; dsDNA, one strand shown. The gist of the method:
as §1

The next experiment concerns the target ELF4 (Homo sapiens, UniProt Q99607 1-663). To be noted: protein: recombinant; tags: N-terminal GST; dsDNA, one strand shown. The procedure, abridged:
as §1

The target in the next experiment is T8, ELK4 (Homo sapiens, UniProt P28324-2 1-405).
T8 sequence: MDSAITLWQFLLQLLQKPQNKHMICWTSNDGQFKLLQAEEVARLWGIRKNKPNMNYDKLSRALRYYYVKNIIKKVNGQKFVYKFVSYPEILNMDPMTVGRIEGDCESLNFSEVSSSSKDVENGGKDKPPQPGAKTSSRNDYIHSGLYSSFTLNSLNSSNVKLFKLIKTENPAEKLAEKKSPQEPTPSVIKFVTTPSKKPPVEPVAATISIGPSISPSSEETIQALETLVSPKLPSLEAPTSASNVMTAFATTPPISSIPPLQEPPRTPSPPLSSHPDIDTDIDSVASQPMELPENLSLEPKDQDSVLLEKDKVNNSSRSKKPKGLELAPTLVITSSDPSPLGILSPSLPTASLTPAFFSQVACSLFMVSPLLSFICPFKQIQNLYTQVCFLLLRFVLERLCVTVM
As to conditions: protein: recombinant; tags: N-terminal GST; dsDNA, one strand shown. The procedure, abridged:
as §1

A further experiment has as its target T9, ETV2 (Homo sapiens, UniProt O00321 1-342).
T9 sequence: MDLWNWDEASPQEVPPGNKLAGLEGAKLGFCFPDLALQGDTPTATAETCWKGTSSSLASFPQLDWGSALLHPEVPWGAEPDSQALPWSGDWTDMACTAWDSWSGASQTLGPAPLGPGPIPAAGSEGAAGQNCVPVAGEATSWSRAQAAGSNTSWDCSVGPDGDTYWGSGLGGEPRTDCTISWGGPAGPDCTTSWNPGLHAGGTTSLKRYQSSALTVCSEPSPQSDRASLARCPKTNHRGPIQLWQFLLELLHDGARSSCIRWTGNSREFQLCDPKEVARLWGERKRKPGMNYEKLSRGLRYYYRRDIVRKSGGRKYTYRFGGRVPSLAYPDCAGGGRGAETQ
To be noted: protein: recombinant; tags: N-terminal GST; dsDNA, one strand shown. The procedure, abridged: as §1

The next experiment addresses T10, ELF3 (Homo sapiens, UniProt P78545 1-371).
T10 sequence: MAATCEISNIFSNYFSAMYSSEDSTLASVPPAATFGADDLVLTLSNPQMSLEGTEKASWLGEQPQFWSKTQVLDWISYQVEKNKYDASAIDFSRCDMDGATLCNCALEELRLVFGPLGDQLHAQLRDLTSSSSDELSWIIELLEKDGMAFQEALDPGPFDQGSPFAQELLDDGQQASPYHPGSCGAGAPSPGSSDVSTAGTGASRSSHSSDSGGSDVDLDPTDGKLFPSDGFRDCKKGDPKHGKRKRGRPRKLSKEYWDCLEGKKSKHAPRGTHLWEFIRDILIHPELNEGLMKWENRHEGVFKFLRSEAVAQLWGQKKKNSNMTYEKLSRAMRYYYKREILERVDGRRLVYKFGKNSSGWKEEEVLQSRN
To be noted: protein: recombinant; tags: N-terminal GST; dsDNA, one strand shown. The procedure, abridged:
as §1

The target in a further experiment is CRX (Homo sapiens, UniProt O43186 1-299). To be noted: protein: recombinant; tags: N-terminal GST; dsDNA, one strand shown. The gist of the method:
as §1

For another experiment, the target named is ETV1 (Homo sapiens, UniProt P50549 1-477). As to conditions: protein: recombinant; tags: N-terminal GST; dsDNA, one strand shown. The procedure, abridged: as §1
ETV1, sequence (P50549 whole entry): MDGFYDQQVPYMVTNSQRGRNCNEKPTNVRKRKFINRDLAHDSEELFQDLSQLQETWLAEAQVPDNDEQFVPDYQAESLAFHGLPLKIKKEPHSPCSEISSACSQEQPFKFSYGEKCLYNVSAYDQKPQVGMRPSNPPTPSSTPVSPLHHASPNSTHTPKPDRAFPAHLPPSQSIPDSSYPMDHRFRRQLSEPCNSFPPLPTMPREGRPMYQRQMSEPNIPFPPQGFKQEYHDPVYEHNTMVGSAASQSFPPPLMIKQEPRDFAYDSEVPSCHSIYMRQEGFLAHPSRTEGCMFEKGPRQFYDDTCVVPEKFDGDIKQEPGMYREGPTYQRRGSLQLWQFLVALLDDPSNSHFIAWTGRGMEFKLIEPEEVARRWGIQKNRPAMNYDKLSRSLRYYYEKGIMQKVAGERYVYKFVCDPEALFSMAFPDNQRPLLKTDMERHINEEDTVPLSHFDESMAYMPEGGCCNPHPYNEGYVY

CRX, sequence (O43186 whole entry): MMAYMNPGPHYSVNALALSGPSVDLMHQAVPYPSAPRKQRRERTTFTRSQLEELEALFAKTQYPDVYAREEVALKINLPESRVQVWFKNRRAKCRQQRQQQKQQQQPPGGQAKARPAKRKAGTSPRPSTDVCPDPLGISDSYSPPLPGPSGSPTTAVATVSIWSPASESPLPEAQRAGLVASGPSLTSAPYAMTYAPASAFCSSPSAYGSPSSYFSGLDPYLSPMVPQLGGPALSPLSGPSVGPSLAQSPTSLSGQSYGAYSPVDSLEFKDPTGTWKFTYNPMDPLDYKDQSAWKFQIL
ELF4, sequence (Q99607 whole entry): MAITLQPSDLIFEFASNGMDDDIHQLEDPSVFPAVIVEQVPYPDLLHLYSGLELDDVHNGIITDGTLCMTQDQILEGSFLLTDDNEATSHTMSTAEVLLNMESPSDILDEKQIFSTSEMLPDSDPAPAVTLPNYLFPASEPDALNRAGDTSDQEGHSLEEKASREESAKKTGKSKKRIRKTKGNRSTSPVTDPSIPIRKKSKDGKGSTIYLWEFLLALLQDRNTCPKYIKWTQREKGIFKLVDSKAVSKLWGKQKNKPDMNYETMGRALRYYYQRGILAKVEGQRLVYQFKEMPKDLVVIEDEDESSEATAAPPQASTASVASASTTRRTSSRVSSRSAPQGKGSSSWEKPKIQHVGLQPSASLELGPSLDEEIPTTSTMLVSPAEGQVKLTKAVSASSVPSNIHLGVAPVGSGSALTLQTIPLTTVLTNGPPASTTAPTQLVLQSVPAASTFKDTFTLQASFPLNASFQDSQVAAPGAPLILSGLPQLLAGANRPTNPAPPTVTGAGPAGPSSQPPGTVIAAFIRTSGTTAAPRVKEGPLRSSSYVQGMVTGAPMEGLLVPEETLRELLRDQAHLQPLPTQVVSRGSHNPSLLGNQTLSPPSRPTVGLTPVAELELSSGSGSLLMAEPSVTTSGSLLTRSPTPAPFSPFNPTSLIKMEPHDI
HSF1, sequence (Q00613 whole entry): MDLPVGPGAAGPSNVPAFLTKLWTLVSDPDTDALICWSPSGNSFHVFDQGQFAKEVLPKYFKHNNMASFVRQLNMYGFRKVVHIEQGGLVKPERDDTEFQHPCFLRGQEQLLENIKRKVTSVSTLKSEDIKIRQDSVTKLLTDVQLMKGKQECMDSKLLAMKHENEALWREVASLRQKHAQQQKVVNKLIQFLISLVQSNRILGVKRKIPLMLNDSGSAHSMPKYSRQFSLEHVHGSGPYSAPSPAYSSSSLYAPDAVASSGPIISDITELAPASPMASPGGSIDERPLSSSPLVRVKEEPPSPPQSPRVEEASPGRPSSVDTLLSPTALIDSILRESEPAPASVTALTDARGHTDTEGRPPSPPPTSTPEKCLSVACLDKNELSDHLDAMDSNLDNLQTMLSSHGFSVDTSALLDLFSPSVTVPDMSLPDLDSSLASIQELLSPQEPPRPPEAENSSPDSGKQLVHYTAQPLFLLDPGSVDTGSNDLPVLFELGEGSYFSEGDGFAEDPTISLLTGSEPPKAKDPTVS
ETV5, sequence (P41161 whole entry): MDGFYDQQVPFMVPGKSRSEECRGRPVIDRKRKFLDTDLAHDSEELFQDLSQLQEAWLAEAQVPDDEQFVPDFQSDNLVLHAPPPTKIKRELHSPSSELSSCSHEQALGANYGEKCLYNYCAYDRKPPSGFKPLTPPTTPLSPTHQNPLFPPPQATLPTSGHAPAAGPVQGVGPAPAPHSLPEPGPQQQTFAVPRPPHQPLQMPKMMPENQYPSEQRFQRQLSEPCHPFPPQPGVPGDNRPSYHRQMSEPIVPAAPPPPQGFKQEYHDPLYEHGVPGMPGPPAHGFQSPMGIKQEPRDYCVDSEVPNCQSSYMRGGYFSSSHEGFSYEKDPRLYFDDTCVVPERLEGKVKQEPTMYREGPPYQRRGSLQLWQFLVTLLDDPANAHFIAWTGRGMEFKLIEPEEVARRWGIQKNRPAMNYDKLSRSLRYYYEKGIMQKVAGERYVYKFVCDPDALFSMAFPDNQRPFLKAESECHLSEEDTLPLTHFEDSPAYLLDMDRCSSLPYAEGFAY
SPIB, sequence (Q01892 whole entry): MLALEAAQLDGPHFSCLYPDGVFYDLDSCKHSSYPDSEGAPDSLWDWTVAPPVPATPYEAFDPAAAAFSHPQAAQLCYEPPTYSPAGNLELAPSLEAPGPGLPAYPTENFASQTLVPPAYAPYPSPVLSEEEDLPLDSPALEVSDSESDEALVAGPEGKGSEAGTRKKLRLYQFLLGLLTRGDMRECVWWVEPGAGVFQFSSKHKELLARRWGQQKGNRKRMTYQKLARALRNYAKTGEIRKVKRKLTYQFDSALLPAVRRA

With AGGTTT, the binding signal in the experiment with FLI1 was 1.02 fold enrichment (6-mer frequency, TF over GST control); with ELK1, 1.04 fold enrichment (6-mer frequency, TF over GST control); in the experiment with GABPA it was 1.08 fold enrichment (6-mer frequency, TF over GST control); with ERG it was 1.06 fold enrichment (6-mer frequency, TF over GST control); in the experiment with EHF, 1.07 fold enrichment (6-mer frequency, TF over GST control); with SPI1, 1.06 fold enrichment (6-mer frequency, TF over GST control). The binding signal with SPIB was 1.04 fold enrichment (6-mer frequency, TF over GST control); with ELK3 it was 1.13 fold enrichment (6-mer frequency, TF over GST control); in the experiment with ETV5, 1.05 fold enrichment (6-mer frequency, TF over GST control); in the experiment with HSF1, 1.04 fold enrichment (6-mer frequency, TF over GST control); in the experiment with SPIC, 1.03 fold enrichment (6-mer frequency, TF over GST control); with ELF4, 1.07 fold enrichment (6-mer frequency, TF over GST control). Moreover, the binding signal with ELK4 is 1.06 fold enrichment (6-mer frequency, TF over GST control); in the experiment with ETV2, 1.05 fold enrichment (6-mer frequency, TF over GST control); with ELF3 it was 1.07 fold enrichment (6-mer frequency, TF over GST control); in the experiment with CRX it was 1.19 fold enrichment (6-mer frequency, TF over GST control); with ETV1, 1.1 fold enrichment (6-mer frequency, TF over GST control).
